What all share (experiment): NCI-60 one-dose screen, 48 h (100 = growth as untreated, 0 = no growth, -100 = all killed)
Holding throughout (conditions): 10 µM unless noted

Assay [1] concerns DU-145 prostate.
The subject of assay [2] is K-562 leukemia.
The subject of assay [3] is MALME-3M melanoma.
Assay [4] has as its system MDA-MB-231 breast.
Assay [5] relates to RXF 393 renal.
Assay [6] has as its system SF-268 CNS.
The test system of assay [7] is SF-295 CNS.
Assay [8] concerns SF-539 CNS.
The test system of assay [9] is UACC-257 melanoma.
Assay [10] has as its system M14 melanoma.
In assay [11] the test system is HCT-15 colon.
For assay [12], the system named is HT29 colon.
The test system of assay [13] is SNB-75 CNS.
Assay [14] concerns SNB-19 CNS.
Assay [15] has as its system U251 CNS.
Assay [16] deals with PC-3 prostate.
The subject of assay [17] is UACC-62 melanoma.
The subject of assay [18] is LOX IMVI melanoma.
Assay [19] concerns SK-MEL-28 melanoma.
In assay [20] the test system is SK-MEL-5 melanoma.

SMILES strings stand for the structures. Compounds without any hit were thinned out: in the full panel of roughly 83,000, 20% have a hit.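 Note: values are percent growth. 100 is the growth of untreated cells, values between 100 and 0 indicate rising inhibition; between -100 and 0 indicates cell death.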 Values without a mark were called inactive. Activity calls are given as the source filed them. Rule for the calls: active = growth percent below 10; inactive = the rest.

With `O=S(=O)(Nc1ccc(Cl)c(Cl)c1)c1ccc(-c2cnc(C3CC3)o2)cc1`, the growth in assay [1] was 15.3%; in [2] it was 16.2%; in [3], 53.3%; in assay [4] it was 28.4%; in assay [5], -19.4% (active); in assay [6], 47.7%. Further, the growth was 14.9% in assay [7]; -13.5% (active) in assay [8]; 63.1% in assay [9]; 14.1% in assay [10]; 23.9% in assay [11]; 10.2% in [12]. Besides, the growth was -3.4% (active) in assay [13]; 30.9% in [14]; 22.1% in assay [15]; 14.2% in [16]; 26.8% in assay [17]; 45.6% in [18]. The growth in assay [19] was 58.3%.
In the case of `O=C(N/N=C/c1ccc(F)cc1)c1[nH]c2ccc(I)cc2c1-c1ccccc1`, the growth in assay [1] was 15.7%; in [2] it was 75.4%; in assay [3] it was 71.5%; in assay [4], 16.5%; in [5] it was 39.6%; in [6] it was 34.6%. The growth in assay [7] is 22.1%; in assay [8], -18.1% (active); in assay [9], 93.3%; in assay [10] it was 28.4%; in assay [11], 18.7%; in [12] it was 12.5%. Further, the growth in [13] was 51.7%; in [14], 12%; in assay [15], 20.4%; in assay [16], 20.6%; in [20] it was -30% (active); in assay [18] it was 25.8%. Also, the growth in assay [19] was 67.9%.
For the compound `CCC(=O)Nc1nnc(Cc2ccc(OC)c(OC)c2)s1`, the growth in assay [1] was -49.6% (active); in [2], 2.4% (active); in [3], -46.3% (active); in [4] it was 1.66% (active); in assay [5], -32.9% (active); in assay [6] it was -14% (active). Moreover, the growth in assay [7] was -78.7% (active); in assay [8], -74.1% (active); in assay [9], -26.3% (active); in assay [10], 22.7%; in [11] it was 31.7%; in [12] it was -46.9% (active). Also, the growth is -83.3% (active) in assay [13]; 2.39% (active) in assay [14]; -52.9% (active) in [15]; 9.29% (active) in assay [16]; -3.8% (active) in assay [17]; 15.6% in assay [18]. Further, the growth in [19] was -97.7% (active).
On to `Cc1nc2cc(Nc3nc(Nc4ccc(F)cc4)nc(-c4ccc(Cl)cc4)n3)ccc2n1Cc1ccccc1`, for which the growth in assay [1] is 81.4%; in [2], 33.6%; in [3], 72.5%; in assay [4], 66%; in assay [5] it was 68.5%; in assay [6] it was 54.9%. Moreover, the growth in assay [7] was 90.4%; in assay [8], 92.6%; in assay [9], 68.9%; in [10], 58.3%; in [11] it was 64.4%; in assay [12], 55.8%. Besides, the growth is 65.2% in assay [13]; 83.4% in assay [14]; 69.7% in assay [15]; 83.4% in assay [20]; 76.6% in assay [18]; 92.6% in [19].
For `COc1ccc(OC)c(C2C(C#N)=C(N)Oc3cc(O)ccc32)c1` (centres undefined), the growth is 107% in assay [1]; 83.4% in [2]; 85.9% in assay [3]; 99% in assay [4]; 92.1% in assay [5]; 98.2% in assay [6]. In addition, the growth in [7] is 83.3%; in assay [8] it was 104%; in assay [9] it was 99.9%; in [10], 100%; in [11] it was 94.4%; in assay [12], 95.4%. Further, the growth in [13] was 91.5%; in assay [14], 102%; in assay [15], 99%; in assay [16], 95.5%; in [17], 91.9%; in assay [18], 100%. Further, in assay [19], the growth is 103%.
For `C[C@@H](Oc1cc(-c2cnn(C3CC4(CCNCC4)C3)c2)cnc1N)c1c(F)ccc(Cl)c1Cl`, the growth in [1] is 37.9%; in assay [2] it was -19.9% (active); in [3], -67.6% (active); in [4], -54% (active); in [5] it was -31.5% (active); in assay [6], -24.5% (active). Moreover, the growth was -10.2% (active) in assay [7]; -90.7% (active) in assay [8]; -89.5% (active) in assay [9]; -75.5% (active) in assay [10]; 1.76% (active) in assay [11]; -56.6% (active) in assay [12]. Moreover, the growth in assay [13] was -3.45% (active); in assay [14], 61.6%; in assay [15] it was 12.1%; in [16], 6.2% (active); in assay [17] it was -88.1% (active); in assay [18], -85.8% (active). Moreover, the growth in assay [19] was -83.4% (active).
In the case of `CCOC(=O)c1c(-c2cc(OC)c(OC)c(OC)c2)csc1N`, the growth in [1] is 101%; in assay [2] it was 45.5%; in assay [3] it was 92.1%; in assay [4], 105%; in assay [5], 93.2%; in [6] it was 94.5%. For the same compound, the growth in [7] was 65.4%; in [8], 94.7%; in [9], 104%; in [10], 89.8%; in assay [11], 66.9%; in assay [12], 71.9%. The growth in [13] was 84.2%; in assay [14] it was 108%; in assay [15], 97.2%; in assay [16], 88.6%; in assay [17] it was 88.6%; in assay [18], 95.4%. Besides, the growth in [19] was 91.1%.
On to `Brc1ccc(SCN(CSc2ccc(Br)cc2)Cc2ccccc2)cc1`, for which the growth is 96.8% in [1]; 81.5% in assay [2]; 104% in assay [3]; 39.8% in assay [4]; 89.9% in [5]; 45.4% in assay [6]. Also, the growth in [7] was 52.3%; in [8] it was 49.8%; in [9], 93.1%; in [10], 73.7%; in assay [11], 78.8%; in assay [12], 78.9%. Besides, the growth in assay [13] was 66.4%; in assay [14] it was 84.2%; in [16], 26.4%; in assay [20] it was 91.2%; in [17], 92%; in [18] it was -15.5% (active). Moreover, in assay [19], the growth was 101%.
With `CC1(C)N=C(N)N=C(N)N1c1cccc(OCCOc2cccc([N+](=O)[O-])c2)c1`, the growth in assay [1] was 45.1%; in [2], 17.9%; in assay [3] it was 48.2%; in [4] it was 65%; in [5], 73.2%; in assay [6] it was 22.9%. The growth in [7] is 68.1%; in [8], 26.1%; in [9], 48.3%; in [10], 64.1%; in [11], 89.5%; in assay [12], 15.4%. Further, the growth is 51.8% in assay [13]; 53.9% in [14]; 17.8% in assay [16]; 70.5% in [20]; 39.6% in assay [17]; 20.1% in assay [18]. Moreover, the growth in assay [19] is 56%.
Regarding `O=C(Nc1ccc(F)cc1)c1ccc(C(=O)Nc2ccc(F)cc2)cc1`, the growth in assay [1] was 112%; in assay [2] it was 98.7%; in assay [3], 101%; in assay [4] it was 102%; in assay [5], 105%; in assay [6] it was 107%. For the same compound, the growth in assay [7] is 91.1%; in [8], 89.9%; in [9], 101%; in [10] it was 105%; in assay [11], 89.1%; in assay [12], 97.7%. In addition, the growth in assay [13] was 84.1%; in [14], 106%; in [16] it was 99.6%; in assay [20], 99.9%; in assay [17], 107%; in assay [18], 103%. Also, the growth in [19] was 98.6%.
With `O=c1oc2ccccc2cc1-c1csc(N=Nc2c(O)[nH]c3ccc(Cl)cc23)n1`, the growth in [1] was 108%; in assay [2], 98.7%; in [3], 105%; in assay [4] it was 102%; in assay [5] it was 129%; in [6] it was 98.4%. The growth is 98.6% in [7]; 94.5% in assay [8]; 80.1% in assay [9]; 111% in assay [10]; 99.5% in assay [11]; 101% in assay [12]. The growth in assay [13] is 93.3%; in [14] it was 99.2%; in assay [16], 100%; in assay [20], 104%; in assay [17], 98.2%; in assay [18], 97.7%. For the same compound, the growth in [19] is 103%.
As to `Clc1ccccc1Nc1ccc2nnc(-c3ccncc3)n2n1`, the growth in assay [1] was 114%; in assay [2] it was 47.6%; in [3], 112%; in [4] it was 108%; in assay [5], 96.2%; in [6], 101%. The growth in assay [7] was 93.9%; in assay [8], 92.7%; in assay [9], 114%; in [10], 112%; in assay [11] it was 91.8%; in assay [12] it was 99.2%. Also, the growth in assay [13] is 96.2%; in assay [14] it was 107%; in assay [16] it was 75.7%; in assay [20], 97.9%; in [17], 98.4%; in assay [18], 96.1%. Also, the growth in assay [19] was 122%.
For the compound `COc1cccc(-c2ccc3c(c2)C2CCN(Cc4ccccc4)C3C2)c1` (centres undefined), the growth in [1] was 95.6%; in assay [2], 22.7%; in assay [3], 62.8%; in assay [4], 88.8%; in [5], 98%; in [6] it was 86.9%. The growth in [7] is 81.2%; in assay [8], 85.1%; in [9] it was 78.7%; in [10], 72.2%; in assay [11], 57.8%; in [12], 36.5%. Further, the growth in assay [13] is 77%; in [14], 90.4%; in assay [16], 66.5%; in [20] it was 99.4%; in [17], 83.6%; in [18], 85.5%. Moreover, in [19], the growth was 85.7%.
With `Cc1nc2cc(Nc3nc(Nc4ccc(F)cc4)nc(-c4cccs4)n3)ccc2n1Cc1ccccc1`, the growth in assay [1] is 75.2%; in assay [2] it was 43.1%; in [3] it was 77.6%; in assay [4] it was 69.1%; in [5], 25.9%; in assay [6], 63.7%. Besides, the growth in [7] is 51.9%; in assay [8], 59.9%; in [9], 57.5%; in assay [10] it was 53.1%; in assay [11], 30.3%; in [12] it was 20.5%. Moreover, the growth in assay [13] was 52.2%; in [14] it was 66.7%; in assay [16], 29.4%; in assay [20], 76.5%; in assay [17] it was 61.5%; in assay [18], 64.8%. Further, the growth in assay [19] was 74.3%.
Take `Nc1cc2[nH]c(=O)c3ccccc3c2cc1Br`: the growth in assay [1] was 77%; in [2], 95%; in assay [3], 102%; in assay [4] it was 53.2%; in assay [5], 85.4%; in [6], 86.3%. For the same compound, the growth in [7] was 95.6%; in [8], 74.6%; in assay [9], 109%; in assay [10] it was 83.3%; in [11] it was 52.6%; in assay [12] it was 111%. For the same compound, the growth is 57% in assay [13]; 93.6% in [14]; 81.5% in [16]; 67.2% in assay [20]; 80.7% in assay [17]; 74.5% in [18]. Also, in assay [19], the growth is 97.8%.

Source of the values: PubChem BioAssay (NCI).
